# Gal4-VP16 FLuc – VP16 counterscreen qHTS for inhibitors of ROR gamma transcriptional activity; Drosophila S2 Gal4-VP16 UAS-luciferase, luminescence, 20 h; Potency, µM (highest dose often 53.6 µM), inactives show at the top dose activity, negative = inhibition, actives largely listed as inhibitors; actives 3.5% (n = 310,000);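 note: Gal4-VP16 expression switched on by copper sulfate through the metallothionein promoter; nearly all actives have a fitted effect of over 50% in size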
# Luc counter – Counterscreen for Luciferase (Kinase-Glo TM) Inhibition; actives 0.28% (n = 200,000); Potency, µM (doses to about 38.3 µM), for inactives: top-dose activity change, negative = inhibition, actives largely listed as inhibitors; Kinase-Glo luciferase, ATP luminescence, 8 min; AID 1379, 2008; Luciferin 4-monooxygenase (Photuris pensylvanica), Q27757; note: nearly all actives have a fitted effect of over 60% in size
#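 Luminescence was the read-out, taken after 8-minute incubation at ambient temperature. Luciferase turned over luciferin with 10 uM ATP in imidazole pH 7.2 buffer containing KCl, MgCl2, Tween 20 and BSA.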
# RORgamma inh – qHTS for inhibitors of ROR gamma transcriptional activity. Nuclear receptor ROR-gamma (Mus musculus), P51450. Drosophila S2 Gal4-RORgamma UAS-luciferase reporter, 20 h. Potency, µM (doses to about 53.6 µM), for inactives: top-dose activity change, negative = inhibition, hits mostly inhibitors. actives 5.4% (n = 310,000); note: nearly all actives have a fitted effect of over 60% in size
# Target sequence (P51450 whole entry, looked up, the tested form may be a part): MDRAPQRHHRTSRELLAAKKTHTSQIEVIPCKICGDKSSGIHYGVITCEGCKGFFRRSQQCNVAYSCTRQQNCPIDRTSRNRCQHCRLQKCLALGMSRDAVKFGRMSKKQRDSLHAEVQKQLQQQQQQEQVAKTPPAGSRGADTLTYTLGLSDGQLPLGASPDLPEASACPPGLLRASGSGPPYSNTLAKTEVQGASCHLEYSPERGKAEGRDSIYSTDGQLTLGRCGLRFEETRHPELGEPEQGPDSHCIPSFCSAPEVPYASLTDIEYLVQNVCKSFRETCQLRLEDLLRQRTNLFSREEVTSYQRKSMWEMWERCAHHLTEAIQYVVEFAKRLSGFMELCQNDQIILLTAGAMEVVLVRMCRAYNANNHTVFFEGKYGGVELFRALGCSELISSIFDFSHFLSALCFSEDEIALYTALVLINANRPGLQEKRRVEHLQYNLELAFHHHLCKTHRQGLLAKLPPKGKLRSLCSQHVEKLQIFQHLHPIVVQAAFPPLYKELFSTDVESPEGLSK
#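 Schneider cells (Drosophila), stable Gal4 DBD–ROR gamma + UAS-luc; 1 hr cmpd preincubation; Cu2+ induction 700 uM final; 20 hr ambient; luminescence.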
# Numbers without * were called inactive; u = inconclusive; x = no result shown; [ ] = remark or other dose. Only some compounds are listed: those with a hit (about 6.2% of all), similar ones and a draw of the others. Calls come from the whole dose curve; as a rule, active = well fitted curve in the direction sought with a large enough effect; inconclusive = small, poorly fitted or top-dose-only effect, or another doubt; inactive = no such curve, though single readings can be large; an effect the other way counts as inactive or inconclusive. % is set by controls: 0 for no effect and ±100 for the full control effect; potency is the fitted concentration of half-maximal effect.
SMILES,Gal4-VP16 FLuc,Luc counter,RORgamma inh
O=C(CCN1CCN(CCO)CC1)Nc1ccc(C2CCCC2)cc1,-11%[10 µM],-1%,-5%
COc1ccccc1-c1cc(Nc2ccn[nH]2)ncn1,30%,x,-8%
NS(=O)(=O)c1ccc(CNC(=S)NC2CCCCC2)cc1,-8%,x,-8%
CCCCC1(C)Cc2ccccc2C(=S)N1 (stereo not given),5.6µM*,-3%,1µM*
COc1ccc(/C=N/NC(=O)CSc2nnc(C)n2-c2ccccc2)c(OC)c1OC,0%,0%,43%
O=C(CCCSc1ccccc1)Nc1cccc(CO)c1,-24%,x,-21%
COC1=C[C@@H](C)C2CC3OC(=O)C[C@H]4C(C)=C(OC)C(=O)C([C@@]2(C)C1=O)[C@@]34C (stereo not given in full),0%,-1%,-1%
O=C(NCc1ccco1)c1cccc(NS(=O)(=O)c2ccccc2F)c1,8%,3%,40%
CN(Cc1cn(Cc2ccccc2)nc1-c1ccc2c(c1)OCO2)Cc1nccn1C,2%,3%,13µM*
COc1ccc(/C=C/C(=O)NCC2COc3ccccc3O2)c(OC)c1 (stereo not given),u,-1%,13%
O=C(Cc1ccccc1[N+](=O)[O-])Nc1ccc(S(=O)(=O)N2CCCC2)cc1,-4%,x,29%
O=C(Oc1cccc2cccnc12)c1cccc(N2C(=O)C3C4CCC(C4)C3C2=O)c1 (stereo not given),u,1%,2.5µM*
COc1cc(/C=N/Nc2nc(Nc3ccccc3)nc(N3CCCCC3)n2)ccc1OCC(=O)O,-14%,0%,-9%
CCOc1ccc(N(C(=O)OC(C)(C)C)C(=O)c2ccc(O[Si](C)(C)C(C)(C)C)cc2)c(I)c1,-8%,x,-10%
O=C(c1cc2cc([N+](=O)[O-])ccc2s1)N1CCOCC1,18%,-1%,3%
Brc1cc2c(cc1CN1CCc3ccccc3C1)OCO2,-2%,x,-7%
CC(C)c1ccc(NC(=S)NN2CCOCC2)cc1,u,-1%,8.9µM*
COc1ccc(N2CCC(CNC(=S)Nc3cc(C)cc(C)c3)C2)cc1 (stereo not given),-17%,x,32%
Cc1cccc(NC(=S)NC2CC3CCCC(C2)N3Cc2cccs2)c1C (stereo not given),u,0%,2.5µM*
COc1ccc(OC)c(N/C(=N/c2nc(C)cc(C)n2)NC(C)=O)c1,-3%,x,-14%
Nc1nc(-c2ccc(Oc3ccccc3)cc2)cs1,-9%,x,23%
O=C(NC(=S)N1CCCCC1c1cccnc1)c1ccc(F)cc1 (stereo not given),2.5µM*,x,0.89µM*
S=C(Nc1ccc(Cl)cc1)NN1CCOCC1,u,-2%,11µM*
CCC(=O)Oc1ccc(NC(=O)CSCc2ccccc2)cc1,u,2%,-14%
Oc1ccccc1Nc1nc(NCc2ccccc2)c2ccccc2n1,22µM*,1%,u
SMILES,Gal4-VP16 FLuc,Luc counter,RORgamma inh
O=C(Oc1ccc(F)cc1)c1cccnc1,-2%,x,-18%
Cc1nn(C)cc1/C=C/C(=O)c1ccccc1,u,-20%,u
COc1cc(C2SCC(=O)N2c2nnc(C34CC5CC(CC(C5)C3)C4)s2)cc(OC)c1OC (stereo not given),-13%,4%,-15%
CC(=O)c1sc(NC(=O)c2cccnc2Cl)nc1C,1%,-12%,14%
Cc1nnc(OCc2nc3ccccc3n2C)c2ccccc12,29%,3%,8%
CC(C)CC(NC(=O)NC(CCC(=O)O)C(=O)O)C(=O)O (stereo not given),3%,x,2%
CN(C)c1ccc(-c2nc3ccccc3c(=O)[nH]2)cc1,u,x,5.6µM*
O=C(CSc1nnc(-c2ccncc2)n1Cc1ccco1)OC1CCCCC1,u,-4%,10µM*
COc1ccc(NC(=O)n2ncc3c(C)cccc32)cc1,2.5µM*,x,u
O=C(O/N=C\c1ccc(N2CCCCC2)c([N+](=O)[O-])c1)c1ccc(Cl)cc1Cl,5%,4%,15%
COc1ccc(C)cc1-n1c(-c2ccncc2)n[nH]c1=S,-3%,2%,-14%
Cc1ccc(NC(=O)c2cc(N3C(=O)C=CC3=O)ccc2Cl)cc1C,7.9µM*,0%,u
CCNC(=S)Nc1cc(OC)c(NC(=O)c2ccco2)cc1OC,-10%,0%,13µM*
CCNc1ccc(S(=O)(=O)NCCN(C)C)cc1[N+](=O)[O-],17%,-4%,10%
Cc1nn(-c2ccccc2)c(Cl)c1/C=N/NC(=O)OC(C)(C)C,1%,5%,u
